From PubChem BioAssay
In the library only some 2.6% were active in any assay of this set; here they are far more common.
eIF4H FP inh = inhibitors of RNA binding by human eIF4H. Q15056. eIF4H fluorescence polarization binding assay. inhibition, % at 35 µM. 290,000 compounds, 0.94% hits;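 note: calls also rest on retests at 20 µM and on dose response follow-up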
PABP polyA inh = blocks human PABP binding to poly(A) RNA; P11940; fluorescence polarization; calls only at 35 µM; 290,000 compounds, 1% hits; AID 2014;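 note: calls also rest on retests at 20 µM and on dose response follow-up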
PHOSPHO1 inh = inhibitors of human PHOSPHO1 phosphatase; recombinant PHOSPHO1, absorbance phosphatase assay; 290,000 compounds, 1.1% hits; AID 1565; inhibition, % at 13.3 µM; in the data active = inhibition above about 60%
AI-2 QS mod = modulates the Vibrio harveyi AI-2 quorum sensing system. activity change, % at 7.5 µM. 300,000 compounds, 0.4% hits. Vibrio harveyi JMH597 AI-2 luminescence/OD600 ratio, 9 h; hits give low values; strain lacks LuxN and CqsS sensors; 0 = neutral-control median; in the data active = activity change below about -75%, passing the limit was not always enough; inconclusive = no clear call, values can overlap the other calls;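 note: luminescence divided by OD600 gain over 9 h not by final OD600 alone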
PABP1 MLLE inh = inhibitors of microRNA-mediated deadenylation, human PABP1 MLLE binding; P11940; GST-MLLE / FITC-PAM2 fluorescence polarization; inhibition, % at 20 µM; 360,000 compounds, 0.36% hits; in the data active = inhibition above about 35%, passing the limit was not always enough;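 note: plate controls were DMSO wells with GST-MLLE for no effect and wells lacking GST-MLLE protein for full effect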
ABCB6 inh MLPCN = human ABCB6 transporter inhibition | AID 602162 | fluorescence ratio to DMSO, % at 10 µM | K562-ABCB6 porphyrin accumulation, flow cytometry, 1 h; hits give low values | 360,000 compounds, 0.19% hits | Q9NP58;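 active = fluorescence ratio to DMSO below 75%, the collection mean minus 3 SD; inconclusive = too few cells collected in the well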;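 note: signal is porphyrin accumulated inside mitochondria; 100% equals median channel fluorescence of DMSO control wells; lower ratio means ABCB6 inhibition with less porphyrin fluorescence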
Target sequence (Q9NP58 whole entry, looked up): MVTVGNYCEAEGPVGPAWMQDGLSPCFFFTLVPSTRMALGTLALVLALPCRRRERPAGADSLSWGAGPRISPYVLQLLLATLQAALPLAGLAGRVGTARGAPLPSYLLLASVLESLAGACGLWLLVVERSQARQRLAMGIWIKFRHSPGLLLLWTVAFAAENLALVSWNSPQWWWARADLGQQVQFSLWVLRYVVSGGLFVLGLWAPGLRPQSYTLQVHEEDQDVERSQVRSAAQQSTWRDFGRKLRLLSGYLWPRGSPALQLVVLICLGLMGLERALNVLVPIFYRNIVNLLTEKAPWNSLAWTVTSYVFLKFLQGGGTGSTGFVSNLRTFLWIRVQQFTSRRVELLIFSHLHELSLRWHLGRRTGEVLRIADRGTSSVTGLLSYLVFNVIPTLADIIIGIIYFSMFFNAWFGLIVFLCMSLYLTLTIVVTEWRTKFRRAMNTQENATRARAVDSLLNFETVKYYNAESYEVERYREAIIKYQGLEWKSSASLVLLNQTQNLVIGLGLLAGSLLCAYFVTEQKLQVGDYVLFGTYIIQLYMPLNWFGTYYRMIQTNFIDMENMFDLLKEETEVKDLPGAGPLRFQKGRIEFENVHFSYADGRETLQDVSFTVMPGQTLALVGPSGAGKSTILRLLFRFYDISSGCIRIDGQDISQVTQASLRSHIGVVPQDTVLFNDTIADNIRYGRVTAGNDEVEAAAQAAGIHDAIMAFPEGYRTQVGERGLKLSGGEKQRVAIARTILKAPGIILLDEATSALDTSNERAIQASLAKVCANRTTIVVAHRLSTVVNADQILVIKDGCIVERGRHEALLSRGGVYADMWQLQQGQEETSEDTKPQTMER
* hit, by the source's call; i = inactive; ? = inconclusive; . = no result given; + = active, no number. Unless noted, the rule behind the calls is not given here.

SMILES	eIF4H FP inh	PABP polyA inh	PHOSPHO1 inh	AI-2 QS mod	PABP1 MLLE inh	ABCB6 inh MLPCN
NS(=O)(=O)c1ccc(-c2ccc(/C=C3\C(=O)Nc4ccccc43)o2)cc1	5.2	i	-7.3	13.1	.	.
C[C@H](O)[C@@H]1C(=O)N2CCc3ccc(-c4ccccc4)cc3[C@@H]2C[C@@H]1N(C)C(=S)Nc1ccc(F)cc1	.	.	.	.	-91.8	96.0
C[C@@H]1[C@@H](Sc2ccccc2)CC(=O)O[C@@H]1c1ccc(-c2ccccc2)cc1	.	.	.	9.8	44.1*	97.0
CCCCCCCCCn1ccc(=N)cc1	0.2	i	41.5	13.5	-9.5	91.0
CN1CCN(C(=O)C(N)Cc2ccccc2)CC1 (stereo not given)	-0.1	i	62.9*	5.8	-19.6	90.0
O=S1(=O)CC(N2CC=CC2)CN1C1CCCCC1 (stereo not given)	.	.	.	.	-16.9	98.0
Cc1ccc(S(=O)(=O)N(C)C)cc1-n1c(SCC(=O)Nc2ccc(F)c(F)c2F)nc2ccccc2c1=O	-8.1	i	-2.5	34.4	0.0	93.0
CCCCN1C2=C(C(=O)CCC2)C(c2ccc(Cl)c(Cl)c2)C2=C1c1ccccc1C2=O (stereo not given)	90.1*	+	-55.5	17.4	37.9	101.0
COc1ccc(C(C)=O)cc1Cn1c(C)c(C(=O)NC2CC2)sc1=O	.	.	.	.	11.8	102.0
CC(=O)Nc1ccc(S(=O)(=O)NCc2ccc3[nH]c(C)cc3c2)cc1	4.6	i	18.2	16.2	32.8	97.0
O=C(NC(=S)Nc1cccc2c(O)cccc12)c1ccccc1[N+](=O)[O-]	74.6*	+	21.2	22.2	17.3	104.0
Cc1ccc(NC(=O)CN2C(=O)N/C(=C/c3cc(C)n(-c4cccc(C(=O)O)c4)c3C)C2=O)cc1	86.2*	+	22.8	.	17.7	90.0
CCOC(=O)[C@]12CCCC=C1N(Cc1cccc3ccccc13)C(=O)[C@H](CC(=O)NCCc1ccccc1OC)C2	.	.	.	.	.	96.0
Oc1c(C=NCc2ccccc2)sc2ccccc12	1.9	i	-20.7	-91.6*	41.9*	104.0
CC1(C(=O)NS(=O)(=O)C2CC2)CCN(C(=O)c2cc(F)cc(F)c2)C1 (stereo not given)	.	.	.	.	4.0	92.0
Cc1cc2cc(CNC(=S)Nc3ccc(OC(F)(F)F)cc3)ccc2n1C	77.1	i	-13.5	4.2	46.0*	107.0
CC1(C(=O)NS(=O)(=O)Cc2ccccc2C(F)(F)F)CCN1C(=O)C/C=C/c1ccccc1 (stereo not given)	.	.	.	.	0.7	93.0
CCCNC(=O)c1cc(C2CCCCN2C(=O)c2ccc(C(C)C)cc2)on1 (stereo not given)	.	.	.	.	0.8	93.0
COc1cccc(C(=O)N2CCC[C@H]2C(=O)N2CCC[C@H]2C(=O)N[C@@H](C)c2ccccc2)c1	.	.	.	.	.	93.0
CCOc1ccc2[nH]c(=O)c(CN(C(=O)N3CCOCC3)C3CC3)cc2c1	-7.1	i	-4.2	.	.	.
O=C(/C=C/c1ccccc1)NCCC1=CCCCC1	-7.2	i	1.1	-85.8*	-0.3	95.0
Cc1cc(=O)[nH]c(N=N/C(=N/Nc2ccc(O)cc2)c2ccccc2)n1	17.5	i	92.1*	23.4	30.5	104.0
Cc1ccccc1NC(=O)c1nc2nccc(C)n2n1	+	i	1.8	18.7	9.4	94.0
O=C(Nc1ccn(Cc2ccccc2)n1)c1ccc2c(c1)OCO2	-7.5	i	61.0*	20.2	-1.7	96.0
COc1cc(/C=N/NC(=O)C(=O)NCc2ccco2)cc(Cl)c1O	?	+	22.0	9.7	2.8	94.0
SMILES	eIF4H FP inh	PABP polyA inh	PHOSPHO1 inh	AI-2 QS mod	PABP1 MLLE inh	ABCB6 inh MLPCN
COc1ccc(C(=O)CSc2ncn[nH]2)cc1OC	6.1	i	76.6*	1.8	12.1	88.0
Cc1ccc(-n2c(=O)c3c4c(sc3n3c(=S)[nH]nc23)CCC4)cc1	0.1	i	-31.5	9.9	-94.0	96.0
Oc1ccc(Nc2nc(-c3ccccc3)nc3ccccc23)cc1	-3.6	i	-2.4	-2.3	-1.5	94.0
Oc1ccc(Nc2nc3ccccc3nc2Nc2ccc(O)cc2)cc1	39.1	i	99.8*	31.8	-140.1	108.0
N#CC1=C(N)SC(N)=C(C#N)C1c1cccc(O)c1	74.2*	+	-20.1	12.7	-71.5	96.0
NC(=O)c1cnc(Cc2c[nH]c3ccccc23)c(I)c1	.	.	.	.	-34.1	103.0
O=C1NC[C@H](Cc2ccc(O)cc2)N(C[C@@H]2CCCN2C[C@H](Cc2ccccc2)N2C[C@H](Cc3ccc(O)cc3)N(CC3CCCCCC3)C(=O)C2=O)C1=O	.	.	.	.	.	106.0
COc1ccc(CCN2C(=O)/C(=C\c3ccco3)SC2=S)cc1OC	63.3*	+	-147.3	-0.4	1.2	98.0
CC(C)COc1ccc(CNC(=S)N/N=C/c2ccc([N+](=O)[O-])cc2)cc1	4.7	i	95.4*	25.9	9.5	101.0
O=C(Cn1cnc([N+](=O)[O-])n1)N/N=C/c1ccccc1O	3.1	i	20.2	?	2.8	110.0
CCSCc1nnc(SCC(=O)Nc2nccs2)n1CC	1.0	i	60.0*	6.0	-1.0	104.0
Cn1c(NN)nc2sc3c(c2c1=O)CC(C)(C)OC3	-0.4	i	-26.0	14.3	7.5	95.0
CCC12CCCN3CCc4c(n(c5ccccc45)C(O)(C(=O)OC)C1)C32 (stereo not given)	95.8*	+	24.6	6.0	-1.0	101.0
CCCSc1nc(C)cc(C)c1S(C)(=O)=O	4.7*	+	26.5	15.9	-3.6	98.0
O=C(Nc1cc(C(F)(F)F)ccc1F)C1Cc2c(-c3ccccc3Oc3ccccc3)ccnc2O1 (stereo not given)	.	.	.	.	-5.0	93.0
O=C1C2C3C=CC(C4CC34)C2C(=O)N1/N=C/c1ccc(-c2ccc(Cl)cc2[N+](=O)[O-])o1 (stereo not given)	?	?	-13.9	-34.7	18.6	90.0
O=C(O)CSc1c2ccccc2cc2ccccc12	-1.0	i	24.7	2.6	38.2*	101.0
O=C(O)CC(C(=O)O)c1ccc(OCCCCOc2ccc(C(CC(=O)O)C(=O)O)cc2)cc1 (stereo not given)	100.6*	+	44.9	17.6	-6.6	94.0
Fc1ccc(-c2nnc3sc(C4COc5ccccc5O4)nn23)cc1 (stereo not given)	22.6	i	43.1	16.8	-10.1	96.0
COc1ccc(NC(=O)c2sc(=O)n(Cc3ccc(F)c(Cl)c3)c2C)cc1OC	.	.	.	.	10.4	103.0
COc1ccc(C(=O)NCCn2cc(SCC(=O)NCc3ccco3)c3ccccc32)cc1	-2.0	i	61.5*	8.3	20.6	89.0
COc1ccc(C(NC(=O)C2CCN(Cc3ccc(Oc4ccccc4)cc3)CC2)c2ccccc2C)cn1 (stereo not given)	.	.	.	.	4.9	95.0
CC1C(=O)N(Cc2cn(Cc3ccco3)nn2)CCS(=O)(=O)N1Cc1ccc(-c2ccccc2Cl)cc1 (stereo not given)	.	.	.	.	-27.3	96.0
COc1cc(C(=O)N2CCC2(C)C(=O)NC(C)C)cc(OC)c1OC (stereo not given)	.	.	.	.	11.7	101.0
CCOC(=O)c1c(N)sc2c1CCCC2	6.3	i	48.7	10.0	27.3	103.0
O=C(Nc1nnc(C2CC2)s1)C1CC(=O)N(c2ccc3c(c2)OCCO3)C1 (stereo not given)	95.5*	+	-2.4	6.5	-14.4	98.0
Cc1ccc(C)c(NC2=C(Cl)C(=O)OC2OC(C)C)c1 (stereo not given)	+	+	8.4	17.0	-6.6	84.0
